Most compounds without a hit are left out; they make up all but 3.3% or so of the library.
esBAF inh = Bmi1 luciferase reporter increase in mESCs, primary screen, esBAF inhibitor project, mouse ES cells, Bmi1 luciferase knock-in, single point | reporter increase, % at 12.5 µM | 24 h; 100% = twice the neutral-well signal | 350,000 tested, 2% active; in the data active means activation above about 40%;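 further: 0% = median of the plate's neutral control wells and 100% = double that signal; a rise in the Bmi1 reporter signal indicates esBAF inhibition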
FXN GAA850 act = FXN promoter activators, primary screen, cell-based, luciferase luminescence, HEK293 lucGAA850; HEK293 lucGAA850 FXN promoter luciferase reporter, 24 h; percent of 10 µM SAHA response; activation, % at 6 µM; 360,000 tested, 0.56% active;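 active means activation above the average of all compounds screened plus 3 SD, cutoff fixed separately per campaign, cut at about 7.5% in these data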;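 further: 0% = DMSO wells and 100% = 10 µM SAHA wells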
Statin myotox sup = suppressors of statin myotoxicity in C2C12 myotubes, primary screen, cell-based, single point, plate reader | C2C12 myotubes + simvastatin, ATP luminescence, 48 h; scaled: DMSO 0, geranylgeraniol control 100 | 330,000 tested, 0.78% active | rescue of ATP level, % at 7.49 µM;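 active means mean ATP rescue above about 67%, or every replicate alone reaching that limit, limit read from the data, passing the limit was not always enough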;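 further: myotubes were challenged with 10 µM simvastatin during compound exposure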
MITF TRPM1 HTS = activators of MITF-driven TRPM1 promoter reporter, primary screen, cell-based, SK-MEL-5, luciferase, single point | SK-MEL-5 TRPM1-promoter luciferase, 24 h; % of positive control, neutral wells = 0 | activation, % at 12.5 µM | 300,000 tested, 0.75% active | AID 588334, 2011;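 active means mean activation of at least 80% with every replicate also reaching 80%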;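 further: 0% = neutral control wells and 100% = parthenolide positive control wells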
Wnt act = Wnt/beta-catenin pathway activators, primary screen, cell-based, plate reader, single point; Wnt/beta-catenin reporter cell assay, activator; 300,000 tested, 1.2% active; activation, % at 9.35 µM; in the data active means activation above about 30%, passing the limit was not always enough;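 further: 0% = neutral control wells and 100% = positive control wells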
The depositor's hits bear a star; ? = inconclusive; / = no result given.

SMILES	esBAF inh	FXN GAA850 act	Statin myotox sup	MITF TRPM1 HTS	Wnt act
CSc1ncccc1C(=O)OCC(=O)c1ccc(C)s1	57.6*	1.3	6.3	10.1	16.1
C[C@H](NC(=O)C[C@H]1CC[C@@H](NC(=O)C2CC2)[C@@H](CO)O1)c1ccccc1	-2.1	/	5.2	/	/
Cc1ccc2nc(-c3ccc(NC(=S)NCCC(C)C)cc3)sc2c1	32.6	5.1	3.3	30.0	48.7*
CCCN(Cc1ccc(C)cc1)C(=O)c1ccc(CNS(=O)(=O)c2ccc(C(C)=O)cc2)cc1	62.0*	3.6	8.1	?	2.3
CNC[C@@H]1Oc2cc(-c3ccccc3F)ccc2S(=O)(=O)N([C@@H](C)CO)C[C@H]1C	-1.3	/	-16.0	/	/
COc1ccc(C#Cc2cnc3c(c2)C(=O)N([C@H](C)CO)C[C@H](C)[C@H](CN(C)C(=O)c2ccccc2F)O3)cc1	-2.0	/	11.4	/	/
Cc1ccc2[nH]c(=O)c(NC(N)=S)nc2c1	0.8	-0.9	101.1*	4.5	/
CC(=O)Nc1ccc(/C=C/c2nc3ccccc3o2)cc1	-12.2	2.4	6.1	72.4	51.6*
CCC(C)Sc1nnc(NC(=O)c2ccco2)s1 (configuration not stated)	50.4*	3.9	0.8	/	24.4
CC(=O)c1c(C)[nH]c(C(=O)OCC(=O)NCCc2ccc(F)cc2)c1C	4.9	-1.9	10.1	3.8	-3.9
Cc1ccc(S(=O)(=O)N(C)C[C@H]2Oc3ccc(NS(=O)(=O)c4ccccc4)cc3C(=O)N([C@H](C)CO)C[C@H]2C)cc1	1.6	/	/	/	/
O=C(Nc1ccc(NC(=O)c2cccs2)cc1)c1ccc2c(c1)OCCO2	-46.8	-14.4	-45.1	-8.0	0.4
O=C(Oc1cccc(Nc2ncnc3ccccc23)c1)c1ccccc1Cl	/	-4.8	/	1.5	7.8
Cc1c(C(=O)Nc2cccc([N+](=O)[O-])c2)csc1-c1ccccc1	49.7*	-3.5	-19.5	55.9	/
CC(=O)NC(NC(=S)Nc1ccc(S(N)(=O)=O)cc1)C(Cl)(Cl)Cl (configuration not stated)	3.7	1.1	0.5	6.4	-7.0
O=C1NC[C@H](CC2CCCCC2)N(CC2CCCCC2)C1=O	2.2	-1.3	107.3*	5.8	0.3
Cc1cc(NC(=O)CCC(=O)N(CCC(C)C)C(C(=O)NC2CCCC2)c2cccnc2)no1 (configuration not stated)	-6.9	0.7	104.6*	0.2	-1.9
Cc1cc(NC2CCCC2)n2nc(C)c(-c3ccccc3)c2n1	?	5.1	-28.1	100.1*	5.6
CC(=O)N1[C@H](C(=O)NCc2ccc(F)cc2)[C@@H](CO)[C@@H]2Cn3c(cccc3=O)[C@@H]21	-1.9	/	-17.2	/	/
Cc1ccc(C(=O)Nc2sc3c(c2C#N)CCCCC3)cc1C	/	4.8	/	119.0*	/
CC(/C=N/NC(=O)c1ccccc1F)=C\c1ccccc1	19.9	3.5	-3.2	99.3*	5.4
C[C@@H]1CN([C@H](C)CO)C(=O)c2cccc(NC(=O)C3CCOCC3)c2O[C@@H]1CN(C)C(=O)NC1CCCCC1	-3.0	/	-5.0	/	/
COc1cccc(NC(=O)Cn2c(=O)n(C)c(=O)c3sc4c(c32)COC(C)(C)C4)c1	8.9	-0.8	135.9*	3.3	0.0
O=C(Nc1ccn(Cc2ccc(Cl)cc2)n1)c1ccccc1	56.4*	5.1	12.5	?	35.5*
Cc1ccccc1S(=O)(=O)N[C@H]1CC[C@H](CCn2cc(Cc3ccccc3)nn2)O[C@H]1CO	-0.1	/	2.6	/	/
SMILES	esBAF inh	FXN GAA850 act	Statin myotox sup	MITF TRPM1 HTS	Wnt act
COc1ccc(N2C(=O)c3ccccc3NC2(C)C)cc1	5.2	5.1	8.9	47.3	-1.3
CCCNC(=O)C[C@H]1CC[C@H]2[C@H](COc3ccc(NC(=O)Nc4cccc(C)c4)cc3C(=O)N2C)O1	1.4	/	28.5	/	/
CC1CCN(c2ccc(C(=O)NCc3cccs3)cn2)CC1	58.7*	1.9	-9.0	76.6	/
C[C@H](CO)N1C[C@H](C)[C@@H](CN(C)C(=O)C2CCC2)Oc2ncc(-c3ccc(F)cc3)cc2C1=O	2.9	/	-1.7	/	/
COc1cccc(NC(=O)N(C)C[C@@H]2Oc3ncc(C#Cc4ccncc4)cc3C(=O)N([C@H](C)CO)C[C@H]2C)c1	5.0	/	34.6	/	/
C[C@H](CO)N1C[C@H](C)[C@@H](CN(C)C(=O)Nc2cccc3ccccc23)Oc2c(NC(=O)c3nc4ccccc4s3)cccc2C1=O	3.4	/	-1.5	/	/
CCOC(=O)CN1C(=O)S/C(=C/c2cc(C)n(C)c2C)C1=O	47.2*	2.7	11.3	87.8*	40.5*
Cc1ccc(OCC(=O)Nc2ccccc2C(N)=O)cc1	?	3.8	-1.9	61.3	56.7*
CCOC(=O)c1nn(-c2ccc(C)cc2)cc1O	3.4	6.2	0.6	73.1	/
C[C@@H]1CCCCO[C@@H](CN(C)C)[C@H](C)CN([C@@H](C)CO)C(=O)c2cc(NS(=O)(=O)c3cccs3)ccc2O1	1.1	/	/	/	/
C/C(=N\Nc1nccnc1Cl)c1ccc(F)cc1	/	3.8	/	57.9	9.2
CO[C@H]1CN(C)C(=O)c2cc(NC(=O)C3CCOCC3)ccc2OC[C@@H](C)N(C(=O)c2ccccc2)C[C@H]1C	0.4	/	-3.5	/	/
Cn1cc(C(=O)N2CCN(c3ccccc3)CC2)c(=O)c2cc(S(=O)(=O)N3CCOCC3)ccc21	-4.2	-1.8	7.8	-1.2	0.2
CC(=O)Nc1ccc(-c2cc(N)n(-c3ccccc3)n2)cc1	/	7.6	/	48.1	44.4*
COc1ccc(C)cc1-n1nnnc1SCC1CCCO1 (configuration not stated)	/	-0.3	/	-6.1	/
O=C1c2ccccc2NC(c2ccco2)N1O (configuration not stated)	0.8	-1.1	-1.9	6.1	/
Cc1cccc(NC(=O)Nc2ccc(C)c(C)c2)n1	48.0*	5.9	9.9	32.1	35.0*
CCOC(=O)N1CCN(C(=O)c2ccc3nc(N4CCCCC4)sc3c2)CC1	/	4.3	/	-1.6	/
Cc1ccc(N2Cc3ccccc3C2=S)cc1	72.8*	5.1	0.6	74.3	15.7
O=C(COc1ccc(Cl)cc1Cl)NC1CC1	/	4.7	/	/	-0.9
Fc1cccc2sc(Nc3nc4cc5c(cc4s3)OCCO5)nc12	/	-0.3	/	18.5	18.2
CN1CCN(C2=C(NS(=O)(=O)c3cccs3)C(=O)c3ccccc3C2=O)CC1	/	0.7	/	-76.6	1.5
NC(=O)c1cc([N+](=O)[O-])ccc1NCc1cccc2ccccc12	12.7	2.5	9.8	5.6	-3.3
Cc1cc(C)n(C(=O)CCCC(=O)n2nc(C)cc2C)n1	-3.0	-0.1	-3.2	-1.2	/
CCc1ccc(NC(=O)C2CC(=O)N=C(N)S2)cc1 (configuration not stated)	-0.8	3.0	2.5	9.8	-4.2

Screens: PubChem, several laboratories
